# Measured values reported in the supplement of paper PMC7057948, “A genome-wide approach for identification and characterisation of metabolite-inducible systems” (Nature Communications, 2020).
# Assays:
# Conditions in all cases: inducer concentration 5 mM; 6 h; Cupriavidus necator H16; minimal medium + 0.4% gluconate
# [1] = tested on: AcoR/P_H16_RS19445 acetoin biosensor (pEH052); assay: relative induction of RFP reporter vs primary effector; higher = stronger activation
# Protocol: (§1)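 Orthogonality screen of 21 primary inducers against 21 transcription factor/inducible promoter–mRFP biosensors in C. necator H16 in minimal medium, robotic 96-well format, 5 mM inducer, 30 °C. OD-normalised RFP fluorescence was read 6 h later and expressed as relative induction (%) = 100 × (FL compound − FL uninduced)/(FL primary inducer − FL uninduced); mean of n=4. Cognate pairs (100% by definition) omitted.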
# [2] = tested on: AraC/P_araBAD L-arabinose biosensor (pEH176); assay: as above
# Protocol: as §1
# [3] = tested on: BadR/P_H16_RS27200 cyclohexanecarboxylate biosensor (pEH159); assay: as above
# Protocol: as §1
# [4] = tested on: BenM/P_H16_RS09790 benzoate biosensor (pEH148); assay: as above
# Protocol: as §1
# [5] = tested on: FdsR/P_H16_RS03165 formate biosensor (pEH134); assay: as above
# Protocol: as §1
# [6] = tested on: GabR/P_H16_RS23655 GABA biosensor (pEH256); assay: as above
# Protocol: as §1
# [7] = tested on: HpdA/P_H16_RS24175 L-tyrosine biosensor (pEH158); assay: as above
# Protocol: as §1
# [8] = tested on: NahR/P_H16_RS08125 salicylate biosensor (pEH042); assay: as above
# Protocol: as §1
# [9] = tested on: OapR/P_H16_RS01330 beta-alanine biosensor (pEH147); assay: as above
# Protocol: as §1
# [10] = tested on: PcaQ/P_H16_RS30145 3,4-dihydroxybenzoate biosensor (pEH161); assay: as above
# Protocol: as §1
# [11] = tested on: PhgR/P_H16_RS05530 phenylglyoxylate biosensor (pEH155); assay: as above
# Protocol: as §1
# [12] = tested on: SauR/P_H16_RS13695 sulfonatoacetate biosensor (pEH157); assay: as above
# Protocol: as §1
# [13] = tested on: TtdR/P_H16_RS10665 tartrate biosensor (pEH083); assay: as above
# Protocol: as §1
# [14] = tested on: heterologous L-rhamnose-inducible system; assay: as above
# Protocol: as §1
# [15] = tested on: heterologous acrylate-inducible system; assay: as above
# Protocol: as §1
# [16] = tested on: heterologous cumate-inducible system; assay: as above
# Protocol: as §1
# [17] = tested on: heterologous itaconate-inducible system; assay: as above
# Protocol: as §1
# [18] = tested on: AcoR/P_H16_RS19445 acetoin biosensor (pEH052); assay: relative induction of RFP reporter vs primary effector (background-corrected); higher = stronger activation of the biosensor
# Protocol: (§2)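 C. necator H16 strains, each carrying one of 21 transcription factor/inducible promoter–mRFP biosensor plasmids, were grown in minimal medium in 96-well plates (robotic platform). Each was exposed to 46 structurally or metabolically related compounds at 5 mM at 30 °C. OD-normalised RFP fluorescence was read 6 h later and expressed as relative induction (%) = 100 × (FL compound − FL uninduced)/(FL primary inducer − FL uninduced); mean of n=4.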
# [19] = tested on: AraC/P_araBAD L-arabinose biosensor (pEH176); assay: as above
# Protocol: as §2
# [20] = tested on: BenM/P_H16_RS09790 benzoate biosensor (pEH148); assay: as above
# Protocol: as §2
# [21] = tested on: FdsR/P_H16_RS03165 formate biosensor (pEH134); assay: as above
# Protocol: as §2
# [22] = tested on: GabR/P_H16_RS23655 GABA biosensor (pEH256); assay: as above
# Protocol: as §2
# [23] = tested on: HpdR/P_H16_RS18295 3-hydroxypropanoate biosensor (pEH010); assay: as above
# Protocol: as §2
# [24] = tested on: KynR/P_H16_RS14030 L-kynurenine biosensor (pEH136); assay: as above
# Protocol: as §2
# [25] = tested on: NahR/P_H16_RS08125 salicylate biosensor (pEH042); assay: as above
# Protocol: as §2
# [26] = tested on: OapR/P_H16_RS01330 beta-alanine biosensor (pEH147); assay: as above
# Protocol: as §2
# [27] = tested on: PcaQ/P_H16_RS30145 3,4-dihydroxybenzoate biosensor (pEH161); assay: as above
# Protocol: as §2
# [28] = tested on: PhgR/P_H16_RS05530 phenylglyoxylate biosensor (pEH155); assay: as above
# Protocol: as §2
# [29] = tested on: PhhR/P_H16_RS18365 L-phenylalanine biosensor (pEH137); assay: as above
# Protocol: as §2
# [30] = tested on: SauR/P_H16_RS13695 sulfonatoacetate biosensor (pEH157); assay: as above
# Protocol: as §2
# [31] = tested on: TtdR/P_H16_RS10665 tartrate biosensor (pEH083); assay: as above
# Protocol: as §2
# [32] = tested on: XdhR/P_H16_RS05055 xanthine biosensor (pEH154); assay: as above
# Protocol: as §2
# [33] = tested on: heterologous inducible system pEH002 (rhamnose/acrylate/cumate/itaconate set); assay: as above
# Protocol: as §2
# [34] = tested on: heterologous inducible system pEH020 (rhamnose/acrylate/cumate/itaconate set); assay: as above
# Protocol: as §2
# [35] = tested on: heterologous inducible system pEH040 (rhamnose/acrylate/cumate/itaconate set); assay: as above
# Protocol: as §2
# [36] = tested on: heterologous inducible system pEH086 (rhamnose/acrylate/cumate/itaconate set); assay: as above
# Protocol: as §2
# [37] = tested on: XdhR/P_H16_RS05055 xanthine biosensor (pEH154); assay: relative induction of RFP reporter vs primary effector; higher = stronger activation
# Protocol: as §1
# 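For relative induction of RFP reporter vs primary effector (background-corrected) in this document: RFP excited at 585 nm with emission read at 620 nm, culture medium blanks subtracted from fluorescence and absorbance prior to normalisation.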
compound,measurement,setting,value
O=c1[nH]c(=O)c2nc[nH]c2[nH]1 [xanthine],relative induction of RFP reporter,[1],-1.36%
same,relative induction of RFP reporter,[2],0.0252%
same,relative induction of RFP reporter,[3],-0.537%
same,relative induction of RFP reporter,[4],-0.0092%
same,relative induction of RFP reporter,[5],-4.71%
same,relative induction of RFP reporter,[6],-1.02%
same,relative induction of RFP reporter,[7],-0.0594%
same,relative induction of RFP reporter,[8],0.0144%
same,relative induction of RFP reporter,[9],1.27%
same,relative induction of RFP reporter,[10],-0.198%
same,relative induction of RFP reporter,[11],-0.06%
same,relative induction of RFP reporter,[12],0.0306%
same,relative induction of RFP reporter,[13],0.737%
same,relative induction of RFP reporter,[14],0.0204%
same,relative induction of RFP reporter,[15],-1.68%
same,relative induction of RFP reporter,[16],-0.479%
same,relative induction of RFP reporter,[17],0.00052%
O=C(O)C(O)C(=O)O [tartronic acid],relative induction of RFP reporter,[18],0.914%
same,relative induction of RFP reporter,[19],-0.0176%
same,relative induction of RFP reporter,[20],0.0119%
same,relative induction of RFP reporter,[21],-1.37%
same,relative induction of RFP reporter,[22],-0.481%
same,relative induction of RFP reporter,[23],0.0561%
same,relative induction of RFP reporter,[24],0.115%
same,relative induction of RFP reporter,[25],0.00865%
same,relative induction of RFP reporter,[26],0.0759%
same,relative induction of RFP reporter,[27],-0.0557%
same,relative induction of RFP reporter,[28],-0.449%
same,relative induction of RFP reporter,[29],-0.338%
same,relative induction of RFP reporter,[30],0.0532%
same,relative induction of RFP reporter,[31],0.714%
same,relative induction of RFP reporter,[32],-0.218%
same,relative induction of RFP reporter,[33],0.00666%
same,relative induction of RFP reporter,[34],-0.0821%
same,relative induction of RFP reporter,[35],0.945%
same,relative induction of RFP reporter,[36],0.0674%
N[C@@H](Cc1c[nH]c2ccccc12)C(=O)O [L-tryptophan],relative induction of RFP reporter,[18],-1.3%
same,relative induction of RFP reporter,[19],0.00791%
same,relative induction of RFP reporter,[20],-0.0226%
same,relative induction of RFP reporter,[21],34.8%
same,relative induction of RFP reporter,[22],-1.31%
same,relative induction of RFP reporter,[23],-0.00554%
same,relative induction of RFP reporter,[24],65.7%
same,relative induction of RFP reporter,[25],0.00282%
same,relative induction of RFP reporter,[26],-0.39%
same,relative induction of RFP reporter,[27],-0.161%
same,relative induction of RFP reporter,[28],-0.235%
same,relative induction of RFP reporter,[29],1.21%
same,relative induction of RFP reporter,[30],0.0508%
same,relative induction of RFP reporter,[31],-0.293%
same,relative induction of RFP reporter,[32],-0.684%
same,relative induction of RFP reporter,[33],0.00955%
same,relative induction of RFP reporter,[34],-1.17%
same,relative induction of RFP reporter,[35],-1.03%
same,relative induction of RFP reporter,[36],-0.228%
O=C(O)c1ccccc1,relative induction of RFP reporter,[10],0.00574%
O=C(O)CS(=O)(=O)O [sulfonatoacetate],relative induction of RFP reporter,[1],0.846%
same,relative induction of RFP reporter,[2],0.0162%
same,relative induction of RFP reporter,[3],-0.423%
same,relative induction of RFP reporter,[4],-0.0067%
same,relative induction of RFP reporter,[5],-4.35%
same,relative induction of RFP reporter,[6],-1.11%
same,relative induction of RFP reporter,[7],-0.143%
same,relative induction of RFP reporter,[8],-0.0115%
same,relative induction of RFP reporter,[9],-0.372%
same,relative induction of RFP reporter,[10],-0.165%
same,relative induction of RFP reporter,[11],-0.406%
same,relative induction of RFP reporter,[13],0.749%
same,relative induction of RFP reporter,[37],-0.434%
same,relative induction of RFP reporter,[14],0.0242%
same,relative induction of RFP reporter,[15],-0.561%
same,relative induction of RFP reporter,[16],0.916%
same,relative induction of RFP reporter,[17],0.693%
